In PubChem BioAssay AID720697 (Broad Institute, 2013):
Measured potencies and affinities stand elsewhere. Inconclusive results are not listed. Activity calls are given as the source filed them.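 The calls were made as follows: active = signal loss with fitted half-maximal concentration at or below twice the top valid tested dose in every test run; inconclusive = runs disagree, flat 30 to 70% signal loss, or poor fit; inactive = all runs flat, opposite direction, or potency beyond limit.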

Experiment: general mammalian cell viability loss – inhibitor set, cherry-pick, set 2, cytotoxicity control for miR-122 modulator project, dose response (AID 720697)
Conditions: HEK293T viability, CellTiter-Glo luminescence, 48 h; series mostly up to 26 µM

Compound	outcome
Cc1cccc(NC(=O)C[C@H]2CC[C@H]3[C@@H](COc4ccc(NC(=O)NC(C)C)cc4C(=O)N3C)O2)c1	inactive
CC(=O)N1[C@H](CO)[C@@H](c2ccccc2)[C@H]1CN(C)C(=O)CN1CCOCC1	inactive
CN1C(=O)c2cc(NC(=O)Nc3ccc(Cl)cc3)ccc2OC[C@H]2O[C@H](CC(=O)NCCN3CCCCC3)CC[C@H]21	inactive
C/C=C/c1ccc([C@@H]2[C@@H](CNC(=O)c3ccncc3)N(C(=O)CC)[C@H]2CO)cc1	inactive
C[C@@H]1CN([C@H](C)CO)S(=O)(=O)c2ccc(C#CC3(O)CCCC3)cc2O[C@@H]1CN(C)C(=O)c1cccnc1	inactive
O=C(C1CC1)N(CCN(C(=O)C1CC1)c1ccccc1)c1ccccc1	inactive
CCC(=O)N1C[C@H]2[C@@H](c3ccccc31)[C@H](CO)N2Cc1cc(F)ccc1F	inactive
CN1C(=O)c2cc(NC(=O)c3cccc(F)c3)ccc2OC[C@@H]2O[C@H](CC(=O)O)CC[C@@H]21	inactive
C/C=C/c1ccc([C@H]2[C@@H](CO)N(C(=O)CC)[C@H]2CNC(=O)CC)cc1	inactive
C[C@@H]1CN([C@@H](C)CO)C(=O)c2cccc(NS(C)(=O)=O)c2O[C@H]1CN(C)S(=O)(=O)c1ccc(Cl)cc1	inactive
CN1C(=O)c2cc(NC(=O)c3cccc(F)c3)ccc2OC[C@@H]2O[C@@H](CC(=O)O)CC[C@H]21	inactive
COc1cccc(CNC(=O)C[C@H]2CC[C@@H]3[C@H](COc4ccc(NC(C)=O)cc4C(=O)N3C)O2)c1	inactive
CCCCN(CCCC)C(=O)CN(C)S(=O)(=O)c1ccc2c(c1)n(C)c(=O)c(=O)n2C	inactive
CC(C)(C)c1ccc(S(=O)(=O)NCCc2ccncc2)cc1	inactive
CCCNC(=O)C[C@H]1CC[C@H]2[C@@H](COc3ccc(NC(=O)c4cc(F)cc(F)c4)cc3C(=O)N2C)O1	inactive
COc1ccc(C(=O)N2C[C@H]3[C@@H](c4ccccc42)[C@@H](CO)N3C(=O)Cc2ccccn2)cc1	inactive
O=C(c1cccnc1)N1C[C@H]2[C@@H](c3ccccc31)[C@H](CO)N2C(=O)Nc1ccccc1	inactive
COCC(=O)N(C)C[C@H]1Oc2cc(-c3ccccc3F)ccc2S(=O)(=O)N([C@H](C)CO)C[C@H]1C	inactive

Compound	outcome
CCCNC(=O)C[C@H]1CC[C@@H]2[C@H](COc3ccc(NC(=O)c4cccs4)cc3C(=O)N2C)O1	inactive
Cc1ccc(-c2ccc3c(c2)O[C@H](CN(C)C(=O)CC2CC2)[C@H](C)CN([C@H](C)CO)S3(=O)=O)cc1	inactive
Cc1cccc(NC(=O)c2sc3nc(-c4ccc(F)cc4)cn3c2C)n1	inactive
COc1ccc(C#Cc2ccc3c(c2)O[C@@H](CN(C)C(=O)CN2CCOCC2)[C@@H](C)CN([C@H](C)CO)S3(=O)=O)cc1	inactive
CCCNC(=O)N1C[C@@H]2[C@H](c3ccccc31)[C@H](CO)N2C(=O)C1CCOCC1	inactive
CCCNC(=O)Nc1ccc2c(c1)C(=O)N(C)[C@H]1CC[C@@H](CC(=O)NCC3CCCCC3)O[C@@H]1CO2	inactive
COc1nnc(-c2ccc(N3CCOCC3)c(NC(=O)c3ccccc3)c2)c2ccccc12	inactive
C/C=C/c1ccc([C@H]2[C@@H](CO)N(Cc3ccccn3)[C@H]2CNC(C)=O)cc1	inactive
N#CCc1c(C#N)c(N)nc(N2CCN(S(=O)(=O)c3ccccc3)CC2)c1C#N	inactive
O=C(Nc1ccccc1F)N1C[C@H]2[C@@H](c3ccccc31)[C@@H](CO)N2C(=O)C1CC1	inactive
CNC(=O)C[C@H]1CC[C@H]2[C@H](COc3ccc(NC(=O)c4cccc(F)c4)cc3C(=O)N2C)O1	inactive
Cc1cc(C)cc(NC(=O)Nc2ccc3c(c2)C(=O)N(C)[C@@H]2CC[C@H](CC(=O)O)O[C@@H]2CO3)c1	inactive
CCOC(=O)c1nc(C)n(-c2ccc(Cl)cc2Cl)n1	inactive
Cn1c(NC(=O)c2ccco2)c(-c2ccccc2Cl)c(=O)c2ccccc21	inactive
C[C@H](CO)N1C[C@H](C)[C@@H](CN(C)Cc2ccc(-c3ccccc3)cc2)Oc2ncc(C#CCN(C)C)cc2C1=O	inactive
C=CCc1ccccc1OCC(O)CN1CCN(CCN2C(=O)c3cccc4cccc(c34)C2=O)CC1 (stereo not given)	inactive
C[C@H](CO)N1C[C@H](C)[C@H](CN(C)C(=O)NC2CCCCC2)Oc2ncc(-c3cccc(C(F)(F)F)c3)cc2C1=O	inactive
